In PubChem BioAssay (NCI):
Compounds without any hit were thinned out: in the full panel of roughly 83,000, 20% have a hit.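 In brief: 96-well plates, 48 h treatment, single concentration, percent growth endpoint.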 A number with no mark means an inactive call. Calls of active or inactive are those of the source. The calls were made as follows: active = growth percent below 10; inactive = the rest.

Columns and labels:
Experiment in all cases: NCI-60 one-dose screen, 48 h (100 = growth as untreated, 0 = no growth, -100 = all killed)
Details in all cases: 10 µM unless noted
NCI-H23 lung = test system: NCI-H23 lung
NCI-H226 lung = test system: NCI-H226 lung
NCI-H322M lung = test system: NCI-H322M lung
HOP-62 NSCLC = test system: HOP-62 NSCLC
NCI-H460 lung = test system: NCI-H460 lung
HOP-92 NSCLC = test system: HOP-92 NSCLC
NCI-H522 lung = test system: NCI-H522 lung
A549/ATCC NSCLC = test system: A549/ATCC NSCLC
786-0 renal = test system: 786-0 renal
COLO 205 colon = test system: COLO 205 colon

Structure (SMILES) | growth (NCI-H23 lung) | growth (NCI-H226 lung) | growth (NCI-H322M lung) | growth (HOP-62 NSCLC) | growth (NCI-H460 lung) | growth (HOP-92 NSCLC) | growth (NCI-H522 lung) | growth (A549/ATCC NSCLC) | growth (786-0 renal) | growth (COLO 205 colon)
O=[N+]([O-])c1cc(F)c2cccnc2c1O | 87.8% | 102% | 100% | 97.1% | 92.1% | 104% | 60.8% | 105% | 102% | 104%
COc1ccc(-c2oc(=O)ccc2-c2cc(OC)c(OC)c(OC)c2)cc1F | 81.4% | 82.9% | 95.4% | 67.3% | 56.3% | 62.6% | 50.8% | 27.8% | 75.2% | 57.5%
CCn1c(CN2CCN(Cc3ccccc3)CC2)nc2cc(NC(=O)c3cccs3)ccc21 | -39% (active) | -35.5% (active) | -69% (active) | -81.6% (active) | -69.9% (active) | -72.3% (active) | -64.4% (active) | -72.9% (active) | -67.8% (active) | -91.3% (active)
C[C@]12CCc3nc(Nc4ccc(O)cc4)sc3C1=CC[C@@H]1[C@@H]2CC[C@]2(C)/C(=N/NC(N)=S)CC[C@@H]12 | 1.05% (active) | 55.4% | 4.16% (active) | -24.5% (active) | -72% (active) | -19.3% (active) | -55.2% (active) | -26.7% (active) | -73.6% (active) | -40.5% (active)
FC1(F)CCN(Cc2c[nH]c3cc(Cl)ccc23)C[C@H]1CCc1ccccc1 | 67.7% | 43.5% | 84.3% | 46.1% | 42.8% | 37.3% | 67.6% | 43% | 66.9% | 69.5%
CCN(CC)CCCC(C)N/C(c1cccc(OC)c1)=c1\c(=O)[nH]n(-c2c3ccccc3nc3ccccc23)c(=O)\c1=C(/NC(C)CCCN(CC)CC)c1cccc(OC)c1 (stereo not given) | -26.3% (active) | -25.2% (active) | -37.7% (active) | -22.5% (active) | -34.1% (active) | -70% (active) | -85.6% (active) | -59.2% (active) | 3.27% (active) | -90.1% (active)
CC(=O)O[C@H]1[C@H](CC#CC#CC[C@@H]2C[C@]3(C)[C@H]4CC=C5[C@H]6[C@@H](C)[C@H](C)CC[C@]6(C(=O)NCCN(CCN)CCN)CC[C@@]5(C)[C@]4(C)CC[C@H]3C(C)(C)[C@H]2OC(C)=O)C[C@]2(C)[C@H]3CC=C4[C@H]5[C@@H](C)[C@H](C)CC[C@]5(C(=O)NCCN(CCN)CCN)CC[C@@]4(C)[C@]3(C)CC[C@H]2C1(C)C | 11.9% | 69.5% | 63.3% | 87.1% | 80.5% | 48.6% | 15.2% | 43% | 82.8% | 78%
CCCN(CCC)CC(O)COc1ccccc1C(=O)Nc1ccccc1 (stereo not given) | 90.9% | 78.9% | 119% | 66.5% | 97.6% | 84.2% | 55.8% | 40.4% | 88% | 46.1%
COc1cc(C2CC(c3cccc(Nc4ccnc5cc(Cl)ccc45)c3)=NN2c2ccccc2)cc(OC)c1OC (stereo not given) | 79.5% | 82.1% | 87% | 82.3% | 71.1% | 33.3% | 53.8% | 76.2% | 88% | 92.2%
CC(C)=CCC[C@H](C)c1ccc(C)c2c1OCN(CCO)C2 | 81.7% | 91.2% | 104% | 80.4% | 96% | 4.21% (active) | 78.1% | 82.4% | 61% | 119%
COc1cccc(NC(=O)[C@H](C(C)C)n2c(=O)[nH]c3ccccc3c2=O)c1 | 99.8% | 92.4% | 117% | 102% | 103% | 110% | 99.1% | 97.9% | 105% | 108%
COc1ccc(C(=O)c2cc(C)c(OC)c(C)c2)cc1OC(=O)CCl | 29.1% | 52.8% | 42.7% | 17.8% | 6.67% (active) | 96.5% | -40.2% (active) | 14.6% | 16.2% | 9.62% (active)
Cc1ccc(C2CC(c3cccs3)=NN2c2ccc(S(N)(=O)=O)cc2)s1 (stereo not given) | 107% | 89.8% | 98% | 95.6% | 88.8% | 75.2% | 63.2% | 71.2% | 98.5% | -75.1% (active)
O=C(Nc1cnc(C(F)(F)F)cn1)c1cc(Cl)ccc1O | 2.55% (active) | 8.55% (active) | 7.76% (active) | -4.96% (active) | 4.18% (active) | -6.58% (active) | -12.6% (active) | 2.57% (active) | 0.361% (active) | 14.2%
CCCCN(CCCC)CCC(O)c1cc2ccc(C(F)(F)F)cc2c2cc(C(F)(F)F)ccc12 (stereo not given) | 43.1% | 83.1% | 61.3% | 79.1% | 5.31% (active) | -4.55% (active) | 3.17% (active) | 64.8% | 42.4% | 33.3%
[O-]/[N+](=C\c1ccccc1)CC1(O)CCCCC1 | 104% | 99.5% | 112% | 109% | 103% | 78% | 93.7% | 101% | 109% | 117%
Clc1ccc2c(c1)-n1cccc1C(c1ccc3ccccc3c1)=NC2 | 74.4% | 146% | 122% | 101% | 96.7% | 89.6% | 41.3% | 121% | 88.7% | 102%
CCOC(=O)c1ccc(NCCC(=O)O)cc1 | 107% | 100% | 104% | 95.9% | 116% | 89.4% | 91.3% | 103% | 96.2% | 121%
C/C(CC(=O)NNc1ccc([N+](=O)[O-])cc1)=N\Nc1ccc([N+](=O)[O-])cc1 | 87.5% | 96.2% | 71.7% | 83% | 27.9% | 90.5% | 60.8% | 56.1% | 55.3% | 48.8%
CCN(CC)CCCC(C)Nc1cnc(C(=O)Nc2cc(C)cc3cccnc23)cn1 (stereo not given) | 96.3% | 60.4% | 84.2% | 91.2% | 79.5% | 51.4% | 96.8% | 72.8% | 88.2% | 37%
Fc1cc(-c2nnc3sc(-c4ccc(Cl)cc4)nn23)c(Cl)cc1Cl | 91.6% | 93.2% | 82.3% | 116% | 103% | 74.8% | 82.8% | 93.8% | 95.3% | 106%
CCOC(=O)C(Nc1ccccc1)C(=O)OCC | 108% | 99.6% | 88.1% | 101% | 115% | 72.9% | 102% | 100% | 110% | 119%
CCSc1ccc([C@@H]2[C@@H](O)C(=O)N2c2cc(OC)c(OC)c(OC)c2)cc1 | 34% | 50.7% | 39.4% | 22.6% | 5.97% (active) | 101% | 6.56% (active) | 20.8% | 14% | -48.8% (active)
COc1cc(NCCCCC(C)N)c2nccc(C)c2c1 (stereo not given) | 89.3% | 93.2% | 79.8% | 78.3% | 95.3% | 46.5% | 90.7% | 101% | 83.7% | 37%
O=C(Oc1c(Cl)c(Cl)c(Cl)c(Cl)c1Cl)C1CCCN1C(=O)OCc1ccccc1 (stereo not given) | 33.5% | 68.3% | 39.9% | 60.2% | 13.2% | -0.576% (active) | 12.4% | 17.2% | 67.7% | 35.9%
CN1CCN(Cc2ccc(NC(=O)c3cncc(C#Cc4ccc(N)nc4)c3)cc2C(F)(F)F)CC1 | 17.4% | -47.3% (active) | 25.9% | 8.59% (active) | 6.66% (active) | -25.5% (active) | 23.1% | 16.2% | 21.6% | -20.4% (active)
Cc1nc2ccc(Nc3nc(Cl)nc(N4CCOCC4)n3)cc2n1Cc1ccccc1 | 16.5% | 82.5% | 51% | 50.1% | 91.3% | 36.1% | -38.6% (active) | 92% | 68.3% | 100%
